As a reminder, the IC50 is the point on the concentration scale where inhibition reaches its midpoint.

Hit rate of the full screen: of about 2,200 compounds, about 1,200 (55%) were called active. The limit is not given here; nearly all actives have IC50 up to about 92 µM. So high a share suggests a set chosen from earlier hits. This is one part of the list.

A short description of this test: counter assay for TAg ATPase ADP read-out – biochemical, ADP-Hunter, fluorescence, counter-screen (AID 2501).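 Also: purified T antigen ATPase.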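 As to inhibition: higher means more inhibition.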 The note with it: series mostly up to 100 µM. A general note: The purpose of a counterscreen is to sort out artefacts and off-target activity.
For the compound `N=c1c2c(ncn1CCCO)Oc1ccc3ccccc3c1C2c1ccccc1` (centres undefined), the IC50 entry was “inactive”.

Consider `C=CCNC(=S)Nc1ccc(N(C)C)cc1`, for which the IC50 is 1.99 µM (active).

Regarding `N#Cc1c(-c2ccccc2)nc(SCC(=O)N2c3ccccc3Sc3ccccc32)[nH]c1=O`, the IC50 result was “inactive”.

As for `Cc1ccc(NC(=O)CN2C(=O)N/C(=C/c3cc(C)n(-c4ccc(C(=O)O)cc4)c3C)C2=O)cc1`, the IC50 result was “inactive”.

For `O=C(CCC(=O)N1CCN(c2ccc(O)cc2)CC1)c1cccs1`, the 50% inhibitory concentration (IC50) was 2.87 µM (active).

For the compound `O=C(OCCc1ccccc1)c1cc(O)c(O)c(O)c1`, the IC50 was 29.2 µM (active).

With `COc1cc(SC#N)ccc1N=Cc1c(C)[nH]n(-c2cccc3ccccc23)c1=O`, the IC50 result was “inactive”.

Take `COc1ccc(C2=CC3=C(Br)C(=O)C(C)(OC(=O)c4cccs4)C(=O)C3=CO2)cc1` (centres undefined): the IC50 result was “inactive”.

With `CCc1ccc2nc3n[nH]c(N)c3cc2c1`, the IC50 is 5.76 µM (active).

For `Cc1c(N=C2C=C(Br)C(=O)C(Br)=C2)c(=O)n(-c2ccccc2)n1C`, the IC50 is 50.9 µM (active).

Turning to `CC1OC(OCC2OC(Oc3c(-c4ccc(O)cc4)oc4cc(O)cc(O)c4c3=O)C(O)C(O)C2O)C(O)C(O)C1O` (centres undefined), the IC50 was 30.9 µM (active).

Take `Cc1ccccc1Nc1c(-c2ccccn2)nc2ccccn12`: the IC50 was 10.9 µM (active).

On to `c1coc(-c2nc(-c3ccco3)c(-c3ccco3)nc2-c2ccco2)c1`, for which the IC50 entry is “inactive”.

In the case of `CCOC(=O)c1ccc(S(=O)(=O)Nc2nc3cc(S(=O)(=O)NC4=NCCCCC4)ccc3s2)cc1`, the IC50 entry was “inactive”.

In the case of `OCc1ccccc1SSc1ccccc1CO`, the IC50 result is “inactive”.

Consider `C(=Nc1ccc(N2CCOCC2)cc1)c1c[nH]c2ccccc12`, for which the IC50 is 7.55 µM (active).

Turning to `Nc1ccc(O)c(C(=O)O)c1`, the IC50 was 8.29 µM (active).

For the compound `O=C1/C(=C/c2ccncc2)SC(=S)N1Nc1ccccc1`, the IC50 was 77.6 µM (active).

Take `COc1cc(CNc2ccc(N3CCOCC3)cc2)ccc1OCC(=O)NC(C)(C)C`: the IC50 is 4.7 µM (active).

Take `Cc1ccc(C(C)NC(=S)NCc2ccc(F)cc2)cc1C` (centres undefined): the IC50 is 33.9 µM (active).

With `O=C(c1ccco1)N1CCN(C(=O)N2CCCC2)CC1`, the IC50 entry was “inactive”.

On to `CN(C)c1ccc(NC(=O)c2ccc(N3CCOCC3)nc2)cc1`, for which the IC50 was 3.34 µM (active).

`Cc1cccc(-n2c(O)c(C=Nc3ccc(O)cc3)c3ccccc3c2=O)n1`: the IC50 was 3.7 µM (active).

Consider `Cc1nc2cc(NCc3nc4ccccc4n3Cc3ccccc3)ccc2n1C`, for which the IC50 result is “inactive”.

For `Cc1occc1-c1nnc(SCC(=O)Nc2ccc(F)cc2)n1Cc1ccccc1`, the IC50 result was “inactive”.

On to `Cc1sc(NC(=O)C2C3CCC(O3)C2C(=O)O)c(C(=O)OC(C)C)c1-c1ccc(Cl)cc1` (centres undefined), for which the IC50 entry is “inactive”.

Turning to `Oc1ccc(Nc2nc(N3CCCC3)c3ccccc3n2)cc1`, the half-inhibitory concentration (IC50) was 4.06 µM (active).

On to `CCOC(=O)C1(C)C=C(Nc2ccc(O)cc2)C(=O)N1c1ccc(O)cc1` (centres undefined), for which the half-maximal inhibitory concentration (IC50) is 2.33 µM (active).

Turning to `O=S(=O)(O)c1cccc2cccc(Nc3ccccc3)c12`, the IC50 is 19.5 µM (active).

In the case of `O=C(COc1cccnc1[N+](=O)[O-])c1ccc(Cl)s1`, the IC50 was 39.2 µM (active).

Consider `O=C(CC(Sc1ccc(Br)cc1)C(=O)O)c1ccc(Br)cc1` (centres undefined), for which the IC50 entry was “inactive”.

Take `Nc1nc2ccc(N3CCOCC3)cc2s1`: the 50% inhibitory concentration (IC50) was 3.09 µM (active).

Regarding `CCNc1ccc(N=Nc2c(C)n(C)n(-c3ccccc3)c2=O)cc1`, the IC50 is 3.42 µM (active).

Regarding `Cc1c(N2C(=O)/C(=C\c3ccccc3O)SC2=S)c(=O)n(-c2ccccc2)n1C`, the IC50 was 54.7 µM (active).

Regarding `Nc1ccc(C(=O)Nc2ccccc2C(=O)O)cc1`, the IC50 entry was “inactive”.

As to `COc1cc(/C=N/NC(=O)c2ccncc2)ccc1O`, the IC50 was 3.56 µM (active).

Consider `COc1cc(/C=N/N(C)c2ccccc2)ccc1O`, for which the IC50 was 8.84 µM (active).

For `O=C(NN1C(=O)/C(=C/c2cc([N+](=O)[O-])ccc2O)SC1=S)c1ccccc1O`, the IC50 result was “inactive”.

On to `CN1CN(C)c2cccc3cccc1c23`, for which the 50% inhibitory concentration (IC50) is 13.5 µM (active).

With `Oc1ccc(-c2[nH]ncc2-c2cccc3cccnc23)c(O)c1`, the IC50 is 18.1 µM (active).

For the compound `CCN(CC)S(=O)(=O)c1ccc(OC)c(NC(=S)Nc2cccc(C)c2)c1`, the IC50 result was “inactive”.

Turning to `CN(CCc1cn[nH]c1)Cc1nc(Cc2ccccc2F)no1`, the IC50 result was “inactive”.

On to `N#C/C(=C\c1ccc(O)c([N+](=O)[O-])c1)C(=O)NCc1ccccc1`, for which the IC50 entry is “inactive”.

For `NC(=O)N/N=C/c1c(Sc2nnnn2-c2ccccc2)nc2ccccn2c1=O`, the IC50 entry was “inactive”.

On to `N#C/C(=C\c1ccc(O)c(O)c1)C(=O)NCCc1ccccc1`, for which the IC50 was 5.36 µM (active).

With `O=c1[nH]sc2ccccc12`, the IC50 entry was “inactive”.

As for `Cn1c(SCC(=O)c2cc(Cl)c(Cl)s2)nnc1-c1ccco1`, the IC50 result is “inactive”.

In the case of `COc1cc(/C=N/NC(=O)c2ccc3nc[nH]c3c2)ccc1O`, the half-maximal inhibitory concentration (IC50) is 5.28 µM (active).

With `CSc1nc(O)c(C(c2ccc(OC(C)C)cc2)c2c(O)nc(SC)[nH]c2=O)c(=O)[nH]1`, the IC50 entry was “inactive”.

In the case of `CCOC(=O)C1CCCN(C(=O)Cn2sc3nc(C)cc(C)c3c2=O)C1` (centres undefined), the IC50 entry was “inactive”.

`O=C(O)CSCC(=O)Nc1ccc(-c2nc3ccccc3s2)cc1`: the IC50 result was “inactive”.

For the compound `COc1ccc(Cl)cc1NC(=S)N1CCC(c2ccc(C)cc2)C1` (centres undefined), the IC50 result was “inactive”.

Consider `Cc1occc1C(=O)N/N=C/C=C/c1ccc(N(C)C)cc1`, for which the IC50 was 12.2 µM (active).

For the compound `NC(=O)C(Cc1ccccc1)N1C(=O)c2ccccc2C1=O` (centres undefined), the IC50 result is “inactive”.

Regarding `NNC(=O)c1ccc(CN2CCCCC2)o1`, the IC50 entry is “inactive”.

As to `CC(C)Cn1c(N)c(C(=O)COC(=O)c2cc(-c3ccco3)nc3ccccc23)c(=O)n(C)c1=O`, the IC50 result was “inactive”.

With `COc1cc(C(=O)N/N=C2\CCS(=O)(=O)c3ccc(F)cc32)cc(OC)c1OC`, the IC50 result is “inactive”.

As to `COc1ccc(NC(=O)N2CCCC(C(=O)Nc3cccc(C)c3C)C2)cc1` (centres undefined), the IC50 result is “inactive”.

In the case of `CN(CC(=O)Nc1ccccc1Br)C(=O)c1cc(S(=O)(=O)N(C)C)ccc1N1CCCC1`, the IC50 result was “inactive”.

With `O=C1c2sc3nc4n(c(=O)c3c2CCC1Br)CCCCC4` (centres undefined), the IC50 result is “inactive”.

`CCn1c(/C=C/c2ccc(O)c(O)c2)nc2ccccc2c1=O`: the IC50 is 64.8 µM (active).

Turning to `Oc1ccc(N2CCN(C(=S)NCCc3ccccc3)CC2)cc1`, the IC50 was 3.15 µM (active).

As for `Cc1nnc(Nc2ccc(O)cc2)[nH]c1=O`, the concentration for half-maximal inhibition (IC50) is 3.89 µM (active).

Turning to `Cc1nc2sc(C(c3ccco3)N3CCC(C)CC3)c(O)n2n1` (centres undefined), the IC50 entry is “inactive”.

For the compound `CC(/C=N/n1c(-c2ccncc2)n[nH]c1=S)=C\c1ccco1`, the IC50 was 44.3 µM (active).

For `COc1cc(/C=C2\S/C(=N/S(=O)(=O)c3ccc(C)cc3)NC2=O)c([N+](=O)[O-])cc1OC`, the IC50 result was “inactive”.

As for `CC1(OC(=O)C2CCCC2)C(=O)C=C2C=C(c3ccsc3)N(Cc3ccco3)C=C2C1=O` (centres undefined), the IC50 result was “inactive”.

`CCOC(=O)c1c(NC(=O)c2ccc(S(=O)(=O)N(C)CC3CCCO3)cc2)sc2c1CC(C)(C)NC2(C)C` (centres undefined): the IC50 entry is “inactive”.

With `CC(C(=O)Nc1ccccc1Cl)N(c1ccccc1)S(C)(=O)=O` (centres undefined), the IC50 entry was “inactive”.

Consider `O=C(N/N=C/c1ccc(O)c(O)c1)c1ccc(CSc2cccc3cccnc23)cc1`, for which the 50% inhibitory concentration (IC50) is 29 µM (active).

As for `Clc1cc(NCc2cccs2)ccc1N1CCOCC1`, the IC50 was 31.5 µM (active).

As for `COC/C=C/C1=CC2=CC(=O)C(C)(O)C(=O)C2=CO1` (centres undefined), the IC50 result was “inactive”.

Take `CN(C)C(=S)Nc1ccc(N2CCOCC2)cc1`: the IC50 is 2.52 µM (active).

On to `Cc1ccc(-c2c3c([nH]c(=S)c2C#N)CCCC3)o1`, for which the IC50 result is “inactive”.

Regarding `COc1ccccc1CN1CC(C(=O)NCc2ncccc2C)CCC1=O` (centres undefined), the IC50 entry is “inactive”.

As for `CN(C)c1ccc(NC(=O)CSc2nc3c(c(=O)[nH]2)CCCC3)cc1`, the concentration for half-maximal inhibition (IC50) was 2.47 µM (active).

In the case of `O=C(c1ccc([N+](=O)[O-])cc1)N1CCN(c2cccc3[nH]ccc23)CC1`, the IC50 was 8.91 µM (active).

For `COc1ccc(/C=N/NC(=O)CCc2n[nH]c(=O)[nH]c2=O)cc1O`, the IC50 was 7.94 µM (active).

Regarding `O=c1c(-c2ccc([N+](=O)[O-])cc2)coc2c(O)c(O)ccc12`, the IC50 was 11.1 µM (active).

As to `CCc1nc(SCC(=O)Nc2ccc(N(C)C)cc2)n[nH]1`, the IC50 was 6.73 µM (active).

On to `C/C(=N\NC(=O)CSCc1ccc([N+](=O)[O-])cc1)c1ccccc1`, for which the IC50 result was “inactive”.

On to `O=C1C2C3C=CC(CC3)C2C(=O)N1/N=C/c1ccc(O)c(O)c1` (centres undefined), for which the IC50 was 5.65 µM (active).

As for `O=C(O)c1ccccc1NS(=O)(=O)c1ccc(NNC(=S)Nc2ccc(OC(F)F)cc2)c([N+](=O)[O-])c1`, the IC50 is 23 µM (active).

As to `COc1ccc(N=Cc2c[nH][nH]c2=O)cc1`, the IC50 is 9.97 µM (active).

For the compound `O=S(=O)(c1cccs1)N1CCN(c2ccc(O)cc2)CC1`, the IC50 is 5.21 µM (active).

With `CN(C)c1ccc(/C=C/c2cc[n+]([O-])cc2)cc1`, the IC50 was 5.15 µM (active).

For `CN(Cc1ccco1)S(=O)(=O)c1nnc(NC(=O)c2cccc(Cl)c2)s1`, the IC50 entry is “inactive”.

Turning to `N#Cc1c(Nc2ccccc2C(F)(F)F)s[nH]c1=O`, the IC50 result was “inactive”.

Consider `O=C1ON=C(c2ccccc2)/C1=C\c1ccco1`, for which the IC50 entry was “inactive”.

Consider `COC(=O)C1=C(C)N(Cc2ccccc2)C(=NCCCCO)N[C@H]1c1ccccc1`, for which the IC50 result was “inactive”.

Turning to `CN(C)c1ccc(-c2nc3cnccn3c2Nc2ccc3c(c2)OCCO3)cc1`, the IC50 was 11.3 µM (active).

On to `Oc1ccc(-c2nc3ccccn3c2NCc2ccco2)cc1`, for which the IC50 was 3.24 µM (active).

`CCN(CCNC(=O)C1CCCN(Cc2nc(-c3ccc(OC)cc3)oc2C)C1)c1ccccc1` (centres undefined): the IC50 result was “inactive”.

Take `COc1cc(/C=C2/C(=O)ON=C2c2ccccc2)ccc1O`: the IC50 is 14.4 µM (active).

For the compound `CN1CCc2cccc3c2C1Cc1ccc(O)c(O)c1-3` (centres undefined), the IC50 entry is “inactive”.

Take `COc1cccc2c1NC(C(=O)O)C1CC=CC21` (centres undefined): the IC50 result was “inactive”.

For the compound `COc1cc(/C=N/NC(=O)CNC(=O)c2ccco2)ccc1O`, the IC50 is 2.71 µM (active).

For the compound `CSc1ncc(CN2CCCC(C(=O)Nc3ccc(-c4ccco4)cc3)C2)cn1` (centres undefined), the IC50 result was “inactive”.

With `COc1cc(/C=N/NC(=S)Nc2cccc(C(=O)O)c2)ccc1O`, the IC50 was 2.66 µM (active).

`O=C(NCc1cccnc1)C(=O)Nc1cc2c3c(c1)CC(=O)N3CCC2`: the IC50 result was “inactive”.

With `COc1ccc(NS(=O)(=O)c2ccc(NS(=O)(=O)c3ccc(SC)cc3)cc2)c(OC)c1`, the IC50 result was “inactive”.

Take `Cc1cc(C)n2nc(C(=O)N/N=C/c3ccc(O)cc3)nc2n1`: the IC50 was 2.32 µM (active).

With `CCN1C(=O)C2(C(C(=O)c3cc4ccccc4o3)=C(O)C(=O)N2CCCN(C)C)c2ccccc21` (centres undefined), the IC50 was 31.5 µM (active).

Take `COc1ccc(C(C)=O)cc1COC(=O)CCNS(=O)(=O)c1ccc(C(C)=O)cc1`: the IC50 result is “inactive”.

The values are drawn from PubChem BioAssay AID2501 (Southern Research Specialized Biocontainment Screening …, 2010).
